Source: PubChem BioAssay (NCATS)
Inconclusive results are not listed. Calls of active or inactive are those of the source. Unless noted, calls follow the shape of the dose curve; as a rule, active = well fitted curve in the direction sought with a large enough effect; inconclusive = small, poorly fitted or top-dose-only effect, or another doubt; inactive = no such curve, though single readings can be large; an effect the other way counts as inactive or inconclusive.

Tests used:
[1] = Cell Viability - BJ (AID 421; calls by dose curve;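 also: potency is read from the fitted curve at half-maximal effect; cells exposed to compound for 40 hours at 37 °C before readout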); conditions: BJ fibroblast viability, qHTS
Summary of the method: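 Luminescent ATP signal (CellTiter-Glo, 20 min at room temperature) served as the read-out of viable BJ cells after 40 hours of compound treatment. Responses were scaled between DMSO and 100 uM tamoxifen, and AC50 values were obtained by Hill modeling.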

[2] = Cell Viability - Jurkat (AID 426;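 active = dose-dependent loss of cell ATP signal giving a full or clear fitted curve, ranked by lower potency value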;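 also: potency is read from the fitted curve at half-maximal effect; cells exposed to compound for 40 hours at 37 °C before ATP read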); conditions: qHTS
Summary of the method: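 Cytotoxicity was scored as loss of cellular ATP, measured by luciferase-based luminescence, in Jurkat clone E6-1 cells after 40 h compound treatment; tamoxifen and doxorubicin served as positive controls.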

[3] = Cell Viability - HepG2 (AID 433; calls by dose curve;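 also: potency is read from the fitted curve at half-maximal effect; potency for ATP loss meaning cytotoxicity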); conditions: qHTS
Summary of the method: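 Read-out is luciferase-based quantitation of cellular ATP as a measure of viable HepG2 cells after 40 h treatment at 37 °C. Signal decrease is scaled between DMSO-only and 100 uM tamoxifen controls, with AC50 fitted by the Hill equation.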

[4] = Cell Viability - SK-N-SH (AID 435; calls by dose curve;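 also: potency is read from the fitted curve at half-maximal effect; compound exposure lasted 40 h at 37 °C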); conditions: SK-N-SH neuroblastoma cell viability qHTS
Summary of the method: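 Luminescent ATP signal served as the viability read-out after 40 hours of compound treatment of human neuroblastoma SK-N-SH cells. Concentration-response data, scaled between DMSO and 100 uM tamoxifen, gave AC50 values by standard Hill modeling.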

[5] = biological target: Mitogen-activated protein kinase 10 (Mus musculus) (UniProt Q61831); assay: JNK3 AlphaScreen Assay (AID 530; active = well fitted curve in either direction with a large enough effect, not every such curve was filed as active;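 also: kinase came from lysate of stimulated human HepG2 cells; signal reports phosphorylation of biotinylated GST-cJun 1-79 at Ser73 with 10 µM ATP; % is scaled to controls: 0 for no effect and ±100 for the full control effect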); conditions: JNK3 lysate, c-Jun phosphorylation; series mostly up to 11.4 µM
Summary of the method: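 Kinase buffer: 20 mM Tris-HCl pH 7.6, 10 mM MgCl2, 1 mM DTT, 0.1 mM Na3VO4, 0.01% Tween-20; ATP 10 uM. Substrate biotin-GST-cJun(1-79), enzyme from activated HepG2 lysates. Detection by Ser73 phospho-antibody AlphaScreen.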

[6] = Cell Viability - HUV-EC-C (AID 542); conditions: HUV-EC-C endothelial cell viability, qHTS; series mostly up to 92.2 µM; also: potency is read from the fitted curve at half-maximal effect; nearly all actives have a fitted effect of over 35% in size
Summary of the method: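 Concentration-dependent ATP loss in HUV-EC-C cells is the measure. Exposure lasts 40 hr at 37 °C; luminescence follows CellTiter-Glo addition, and Hill fits give AC50.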

[7] = Cell Viability - SH-SY5Y (AID 544); conditions: SH-SY5Y neuroblastoma cell viability; viability change, negative = cytotoxic: at 92.2 µM (top of the series); also: potency is read from the fitted curve at half-maximal effect; nearly all actives have a fitted effect of over 55% in size
Summary of the method: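 Quantitative HTS in SH-SY5Y neuroblastoma cells, 40 hr treatment at 37 °C, ATP content by luciferase luminescence; AC50 from Hill fits.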

[8] = Cell Viability - Renal Proximal Tubule (AID 545); conditions: renal proximal tubule cells viability, primary cells of rat origin; activity change, negative = cytotoxicity: at 91.7 µM (top of the series); also: nearly all actives have a fitted effect of over 40% in size
Summary of the method: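 Luminescent ATP signal (CellTiter-Glo) served as the viability read-out after 40 hr compound exposure of freshly isolated rat proximal tubule cells at 37 °C. Concentration-dependent ATP loss was fitted with the Hill equation to give AC50.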

[9] = Cell Viability - Mesenchymal (AID 546); conditions: mesenchymal cells viability, qHTS; activity change, negative = cytotoxicity: at 91.7 µM (top of the series);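 also: cells exposed to compound for 40 hours before reading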
Summary of the method: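 CellTiter-Glo luminescence (intracellular ATP, 20 min room temperature) after 40 hr compound exposure at 37 °C of 1000 glomerulus-derived human kidney mesenchymal cells/well; AC50 values obtained by fitting qHTS concentration-response data to the Hill equation.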

[10] = Cellular Toxicity (caspase-3) HepG2 (AID 654); conditions: HepG2 caspase-3 activation, luminescence; series mostly up to 92.2 µM;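 also: cells exposed to compound for 16 hours before reading; 0% = DMSO alone and 100% = caspase signal from 100 µM tamoxifen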
Summary of the method: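 Concentration-response AC50 values reflect caspase-3/7 induction in HepG2 cells after 16 hours of compound exposure, quantified by luminescence from liberated aminoluciferin and referenced to 100 uM tamoxifen as full stimulation.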

[11] = Cellular Toxicity (caspase-3) Jurkat (AID 655); conditions: Jurkat caspase-3 activation, luminescence; caspase-3 activation: at 92.2 µM (top of the series), DMSO = 0%, tamoxifen = 100%;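 also: potency is read from the fitted curve at half-maximal effect; cells exposed to compound for 16 h at 37 °C before reading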
Summary of the method: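 5000 Jurkat cells/well; compound 16 hr, 37 °C; Caspase-Glo 3/7 added, 20 min RT; luminescence read. Norm: DMSO = 0%, tamoxifen 100 uM = 100%. AC50, Hill model.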

[12] = Cellular Toxicity (caspase-3) HUV-EC-C (AID 656); conditions: HUV-EC-C cells, caspase-3 activation (apoptosis); series mostly up to 92.2 µM
Summary of the method: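 qHTS; HUV-EC-C, 1000 cells/well; 5 hr settle, 16 hr cmpd, 37°C; Caspase-Glo 3/7, 20 min RT; luminescence. Norm: DMSO = 0%, tamoxifen 100 uM = 100%. Hill-fit AC50.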

[13] = Cellular Toxicity (caspase-3) SHSY5Y (AID 657); conditions: SH-SY5Y caspase-3 activation; series mostly up to 91.7 µM;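 also: potency is read from the fitted curve at half-maximal effect; cells exposed to compound for 16 hours at 37 °C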
Summary of the method: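 qHTS, SH-SY5Y, 1500 cells/well, 5 h pre-incubation 37 °C; compound 16 h 37 °C; Caspase-Glo 3/7 1 h RT; luminescence. Norm.: DMSO = 0, 10 uM staurosporine = 100%. Hill fit → AC50.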

[14] = Cellular Toxicity (caspase-3) MRC-5 (AID 659); conditions: MRC-5 cells, luminescence, normalized: DMSO 0%, 10 µM staurosporine 100%; series mostly up to 91.7 µM
Summary of the method: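 Luminescent Caspase-Glo 3/7 read-out (1 h, room temperature) after a 16 h, 37 °C compound exposure of MRC-5 lung fibroblasts at 1500 cells/well. Concentration-response AC50 from Hill equation; 0% DMSO, 100% 10 uM staurosporine.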

[15] = Cellular Toxicity (caspase-3) N2a (AID 665); conditions: N2a cells, luminescence, normalized: DMSO 0%, 10 µM staurosporine 100%; series mostly up to 92.2 µM;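 also: compound exposure lasted 16 h at 37 °C before readout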
Summary of the method: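 Concentration-response qHTS: compound-induced caspase-3/7 luminescence in N2a cells (16 h, 37 °C), relative to DMSO and 10 uM staurosporine controls; AC50 obtained using the standard Hill equation.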

[16] = Cellular Toxicity (caspase-3) NIH 3T3 (AID 666); conditions: NIH 3T3 caspase-3 activation, apoptosis/toxicity, 0% DMSO, 100% is 100 µM tamoxifen; series mostly up to 92.2 µM;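 also: 0% = DMSO basal and 100% = 100 µM tamoxifen stimulation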
Summary of the method: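 Activity: caspase-3/7 induction, NIH 3T3 cells, 16 hr treatment at 37°C, luminescent Caspase-Glo detection; AC50 via Hill equation.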

[17] = biological target: Cytochrome P450 3A4 (Homo sapiens) (UniProt P08684); assay: qHTS Assay for Activators of Cytochrome P450 3A4 (AID 885); conditions: recombinant CYP3A4, Luciferin-PPXE luminescence, 60 min; series mostly up to 11.4 µM; also: nearly all actives have a fitted effect of over 65% in size
Summary of the method: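 CYP3A4 activity: Luciferin-PPXE O-dealkylation, 25uM substrate, 200mM KPO4, RT throughout. Read-out is luciferase luminescence; higher values reflect activation.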

[18] = Cell Viability - LYMP2-001 (AID 921); conditions: LYMP2-001 lymphoblastoid cell viability; series mostly up to 92.2 µM;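 also: potency is read from the fitted curve at half-maximal effect; cells exposed to compound for 24 h at 37 °C; nearly all actives have a fitted effect of over 70% in size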
Summary of the method: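 Steps: seed 2500 lymphoblastoid cells/well; 5 hr, 37 C; add compound; 24 hr, 37 C; CellTiter-Glo reagent, 30 min room temperature; read luminescence. Concentration-response modeled by Hill equation for AC50.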

[19] = MultiTox-Fluor Cytotoxicity Assay - LYMP1-001 - Dead Cells (AID 946); conditions: LYMP1-001 lymphoblastoid cells, dead-cell protease fluorescence; series mostly up to 92.2 µM; also: potency is read from the fitted curve at half-maximal effect
Summary of the method: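 AC50 from Hill fit of concentration-response; data normalized to DMSO (basal) and 15 uM tetraoctylammonium bromide (100%). LYMP1-001 lymphoblastoid cells, 2500/well, 16 hr compound at 37 C; dead-cell protease fluorescence, Ex/Em 485/520.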

[20] = Cell Viability - LYMP1-002 - Assay at 16 hr (AID 948); conditions: LYMP1-002 lymphoblastoid cell viability; series mostly up to 92.2 µM; also: potency is read from the fitted curve at half-maximal effect
Summary of the method: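 Seed 2500 LYMP1-002 cells per well in complete medium and hold 5 hr at 37 C. Add compound across a concentration series and incubate 16 hr at 37 C. Add CellTiter-Glo, wait 30 min at room temperature, read luminescence.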

[21] = MultiTox-Fluor Cytotoxicity Assay - LYMP1-002 - Dead Cells (AID 960); conditions: LYMP1-002 lymphoblastoid cells, dead-cell protease fluorescence; series mostly up to 46.1 µM; also: potency is read from the fitted curve at half-maximal effect; nearly all actives have a fitted effect of over 60% in size
Summary of the method: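 Concentration-dependent increases in membrane-leaked protease activity are quantified in LYMP1-002 cells after 16 hr treatment; values are normalized against DMSO and tetraoctylammonium bromide (15 uM) controls and AC50 derived by Hill modeling.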

[22] = MultiTox-Fluor Cytotoxicity Assay - LYMP1-003 - Dead Cells (AID 961); conditions: LYMP1-003 lymphoblastoid cells, dead-cell protease fluorescence; series mostly up to 92.2 µM; also: potency is read from the fitted curve at half-maximal effect; nearly all actives have a fitted effect of over 70% in size
Summary of the method: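 Human lymphoblastoid LYMP1-003 cells (2500/well) were treated with compounds for 16 hr at 37 C in complete medium. Dead-cell protease release was read by bis-AAF-R110 fluorescence (Ex/Em 485/520). AC50 came from Hill fits, normalized to DMSO and 15 uM tetraoctylammonium bromide.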

[23] = MultiTox-Fluor Cytotoxicity Assay - LYMP1-003 - Live Cells (AID 962); conditions: LYMP1-003 lymphoblastoid cells, MultiTox-Fluor live-cell protease fluorescence; series mostly up to 92.2 µM;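 also: potency is read from the fitted curve at half-maximal effect; cells exposed to compound for 16 hours at 37 °C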
Summary of the method: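 Human lymphoblastoid line LYMP1-003 in complete culture medium, treated 16 hr with titrated compounds. Viable cells quantified via cell-permeant GF-AFC substrate fluorescence; AC50 derived by Hill fitting.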

[24] = Cell Viability - LYMP1-003 - Assay at 40 hr (AID 964); conditions: LYMP1-003 lymphoblastoid viability; series mostly up to 92.2 µM; also: potency is read from the fitted curve at half-maximal effect; nearly all actives have a fitted effect of over 60% in size
Summary of the method: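 Acute toxicity is scored as a concentration-dependent loss of intracellular ATP in LYMP1-003 cells (2500/well, complete medium) after 40 hr at 37 C, measured by CellTiter-Glo luminescence; AC50 values derive from standard Hill modelling.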

Chain of Cytochrome P450 3A4 (Homo sapiens) (P08684 whole entry, looked up): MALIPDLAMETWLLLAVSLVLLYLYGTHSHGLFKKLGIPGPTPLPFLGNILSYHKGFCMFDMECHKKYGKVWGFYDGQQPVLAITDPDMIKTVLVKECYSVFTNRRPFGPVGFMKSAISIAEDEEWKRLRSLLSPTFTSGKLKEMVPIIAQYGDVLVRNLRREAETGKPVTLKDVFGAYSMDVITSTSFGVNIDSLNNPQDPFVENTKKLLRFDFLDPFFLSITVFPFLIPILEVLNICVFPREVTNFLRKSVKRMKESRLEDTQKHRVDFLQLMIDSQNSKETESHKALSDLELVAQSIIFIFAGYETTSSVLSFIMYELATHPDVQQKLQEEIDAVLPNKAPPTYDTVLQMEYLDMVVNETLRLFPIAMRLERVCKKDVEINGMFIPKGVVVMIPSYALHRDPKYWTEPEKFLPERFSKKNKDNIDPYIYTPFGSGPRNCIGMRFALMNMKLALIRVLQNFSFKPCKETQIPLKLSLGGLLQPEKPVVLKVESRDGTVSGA

C=C1CC[C@H](O)C/C1=C/C=C1\CCC[C@]2(C)[C@@H]([C@H](C)CCCC(C)C)CC[C@@H]12
active: Potency [1] 61.2 µM | Potency [2] 27.5 µM | Potency [4] 47.1 µM | Potency [6] 39.8 µM | Potency [7] 31.6 µM | activity change, negative = cytotoxicity [8] -97.9% | activity change, negative = cytotoxicity [9] -102% | Potency [11] 31.6 µM | Potency [13] 31.6 µM | Potency [18] 39.8 µM | Potency [19] 39.8 µM | Potency [20] 50.1 µM | Potency [21] 31.6 µM | Potency [22] 39.8 µM | Potency [23] 50.1 µM | Potency [24] 39.8 µM
inactive: Potency [3] > 92 µM | Potency [5] | Potency [10] | Potency [12] | outcome [14] | outcome [15] | outcome [16] | Potency [17]
